The list is not random: actives were taken first. Their share in the collection is about 3.7%.
HTT ATP protect: cytoprotection in Huntington HTT-Q103 PC12 cell model; actives 0.14% (n = 230,000); PC12 HTT-Q103 induced, cytoprotection, ATP luminescence, 40 h; Potency, µM (series often up to 56.4 µM), most hits filed as activators; also: nearly all actives have a fitted effect of over 45% in size
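Stable PC12 Q103-GFP cells in serum-supplemented, phenol red-free DMEM; induction by tebufenozide at 100 nM final; compound dose series; cell viability quantified luminescently from ATP.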
Tau fibril FP: tau fibrillization inhibition (FP) | AID 1468 | P10636 | actives 0.39% (n = 280,000) | Potency, µM (titrated, usually from 57.7 µM), most hits filed as inhibitors | K18 P301L tau heparin fibrillization, Alexa594 FP, 6 h; also: nearly all actives have a fitted effect of over 55% in size
Target sequence (P10636 561-689 P618L limits assumed): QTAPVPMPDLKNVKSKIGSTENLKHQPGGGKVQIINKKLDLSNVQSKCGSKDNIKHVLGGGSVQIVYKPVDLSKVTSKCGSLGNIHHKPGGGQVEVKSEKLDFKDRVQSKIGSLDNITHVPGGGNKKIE
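Recombinant K18 P301L […], labeled with Alexa 594 at 0.24 uM over 15 uM unlabeled; heparin inducer 20 uM final; 37 C, 6 hr; FP endpoint.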
HttQ103 aggreg: mutant huntingtin aggregation inhibition; actives 1.1% (n = 220,000); PC12 HttQ103-GFP aggregates, Acumen cytometry, 40 h; Potency, µM (highest dose often 46.1 µM), most hits filed as inhibitors; AID 1688; also: nearly all actives have a fitted effect of over 60% in size
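Compounds (qHTS titration) were added to PC12 cells expressing an ecdysone-driven HTT exon 1 Q103–GFP fusion after induction with 100 nM tebufenozide. Aggregate formation was measured as GFP objects in cell lysates.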
Tau fibril ThT: blocks human tau fibril formation measured by thioflavin T | P10636 | recombinant tau K18 P301L, heparin-induced fibrillization, ThT fluorescence | Potency, µM (doses to about 57.4 µM), actives largely listed as inhibitors | actives 2.1% (n = 270,000) | AID 1460; also: nearly all actives have a fitted effect of over 55% in size
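Fibril formation assay: tau K18 P301L at 15 uM with trace Alexa 594 label, heparin inducer 20 uM, pH 7 sodium acetate buffer, 37 C for 6 hr; endpoint ThT signal.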
Tau fluor cs: counter-screen for tau fibril formation inhibitors. tau K18 P301L (four-repeat tau fragment) Alexa594 fluorescence, heparin fibrillization. Potency, µM (titrated, usually from 57.7 µM). actives 0.93% (n = 280,000). AID 1463; also: nearly all actives have a fitted effect of over 55% in size
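Human K18 P301L tau (15 uM unlabeled plus 0.24 uM Alexa 594-labeled, final) in 100 mM sodium acetate pH 7 was mixed with compound and 20 uM heparin and incubated 6 hr at 37 C.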
A number is an active result; – = inactive; ? = inconclusive; · = no result shown; ! = a repeat was not active; [ ] = remark or other dose. Calls follow the shape of the dose curve; as a rule, active = well fitted curve in the direction sought with a large enough effect; inconclusive = small, poorly fitted or top-dose-only effect, or another doubt; inactive = no such curve, though single readings can be large; an effect the other way counts as inactive or inconclusive.

SMILES | HTT ATP protect | Tau fibril FP | HttQ103 aggreg | Tau fibril ThT | Tau fluor cs
COc1cccc(NS(=O)(=O)c2cc(-c3cnc(C4CC4)o3)ccc2C)c1 | · | – | · | – | ?
CCN(CC)CCCN1C=C2C(=O)C(C)(OC(=O)c3cccs3)C(=O)C=C2C=C1CCCC(=O)OC (stereo not given) | –[10 µM] | –[11.6 µM] | · | –[11.5 µM] | –[11.6 µM]
O=C(NCc1ccco1)c1nc2c(nnn2Cc2cccc(Cl)c2)c(=O)[nH]1 | 4.47µM | – | – | – | –
COC(=O)/C=C\CCc1coc(/C=C\CNC(=O)OC)n1 | –[10 µM] | –[11.6 µM] | · | –[11.5 µM] | –[11.6 µM]
C=CCn1c(N/N=C/c2ccc(O)cc2)nc2ccccc2c1=O | – | ? | – | – | 16µM[quencher]
COc1ccc(-c2cc(=O)[nH]c(NCc3ccccc3)n2)cc1 | –[0.074 µM] | – | 4µM | – | –
COC(=O)C1(C(=O)OC)C[C@@H]2CON=C2[C@H]1c1ccccc1 | 20µM! | ? | · | – | –
CN1CCc2cccc3c2[C@H]1Cc1ccc(O)c(O)c1-3 | ? | 20µM! | ? | 18µM | 22µM[quencher]
N#C/C(=N\Nc1ccc(Cl)cc1)C(=O)c1ccsc1 | –[10 µM] | – | –[9.22 µM] | 5µM | ?
Cc1ccc2c3c(cccc13)-c1ccccc1C2=O | –[10 µM] | – | – | ? | –
COc1ccc(Nc2ncc(C(=O)N3CCN(c4ccc(F)cc4)CC3)c3ccccc23)cc1 | – | ? | – | ? | 12.6µM[quencher]
CSC(=NC#N)N1CCN(C(=NC#N)SC)CC1 | – | – | –[9.22 µM] | – | –
COc1ccc2c(c1)Cc1sc(NC(=O)c3cccc(Cl)c3)nc1-2 | · | – | · | ? | –
Cc1ccc2[nH]c(C)c(/C=N/Nc3nc4ccccc4s3)c2c1 | – | ? | – | 14µM | 10µM[quencher]
Nc1nc2nc(-c3ccccc3)cc(=O)n2[nH]1 | –[10 µM] | – | – | – | –
CC(C)Oc1ccc(C(=O)N(Cc2ccc(N(C)C)cc2)Cc2ccco2)cc1 | · | – | · | ? | ?
CCn1c2ccccc2c2nc3cc(S(=O)(=O)N4CCOCC4)ccc3nc21 | –[10 µM] | 32µM | – | 25µM | –
Cc1ccc(C(=O)NNC(=O)CCCN2C(=O)/C(=C/c3ccccc3Cl)SC2=S)cc1 | · | – | 35.5µM | ? | –
CCc1ccc(N2C(=O)C(Cl)=C(N3CCOCC3)C2=O)cc1 | –[10 µM] | – | – | – | –
CC(C)(C)C(=O)Nc1cccc(C(=O)OCc2cc(=O)n3nc(C4CC4)sc3n2)c1 | · | – | · | – | –
CC(=O)c1ccc(NC(=O)Cn2c(=O)c3cccn3c3ccccc32)cc1 | · | ? | · | – | ?
Cc1[nH]n(-c2ccccc2)c(=S)c1C=Nc1cccc([N+](=O)[O-])c1 | – | ? | – | 22µM | –
Cc1c(O)c(CN2CCCC2)cc2c3c(c(=O)oc12)CCC3 | – | ? | – | 13µM | –
O=[N+]([O-])c1ccc(O)c(N=Cc2sc3ccccc3c2O)c1 | · | – | 7.94µM | 4.47µM | ?
COc1cc(/C=N/Nc2nc3ccccc3s2)cc([N+](=O)[O-])c1O | –[10 µM] | – | –[9.22 µM] | 1.78µM | 14.1µM[quencher]
SMILES | HTT ATP protect | Tau fibril FP | HttQ103 aggreg | Tau fibril ThT | Tau fluor cs
CC1=Nc2cccc3cccc(c23)N1 | – | ? | – | 22.4µM | ?
CCc1ccc(NC(=O)CN2C(=O)C(c3ccc(F)cc3)=NC2(C)C)cc1 | · | – | · | – | –
Cc1ccc(NC(=O)Cn2c(=O)n(Cc3ccco3)c(=O)c3oc4ccccc4c32)cc1C | · | – | · | ? | –
CC(=C\c1ccccc1)/C=C1/SC(=O)N(CCCC(=O)Nc2ccc(C(=O)O)cc2)C1=O | – | – | –[9.22 µM] | ? | –
CCN(CC)c1ccc(N=Cc2cc(Br)ccc2O)cc1 | – | ? | – | 16µM | ?
COC(=O)CCCC1=CC2=CC(=O)C(C)(OC(=O)c3cccs3)C(=O)C2=CN1Cc1ccco1 (stereo not given) | –[10 µM] | –[11.6 µM] | –[9.22 µM] | ? | –[11.6 µM]
CCOC(=O)C(C)(C)[C@H](O)C(C)C | –[10 µM] | · | · | · | ·
O=C(O[C@@H]1OC2COC(=O)c3cc(O)c(O)c(O)c3-c3c(cc(O)c(O)c3O)C(=O)O[C@@H]([C@H]1O)[C@@H]2O)c1cc(O)c(O)c(O)c1 | · | ? | – | 7.9µM | 13µM[quencher]
OCc1ccc(O)c2ncccc12 | – | – | 10µM | – | –
COc1ccc(OC)c(NC(=O)Cn2c(=O)c3cccn3c3ccccc32)c1 | · | 3.16µM | · | ? | ?
CCOC(=O)C1CCN(c2c(NCc3ccc(C(=O)O)cc3)c(=O)c2=O)CC1 | – | · | · | · | ·
COc1ccc(C(=O)C[n+]2cc(-c3ccc(OC)cc3)n3c2CCCC3)cc1 | –[10 µM] | – | 10µM | – | –
C=CCN1C(=O)N/C(=C/c2ccc(N3CCOCC3)o2)C1=O | · | ? | 5µM | 7.9µM | –
Cc1ccc(-c2nnc(SCC(=O)c3ccc(Cl)cc3)n2-c2ccccc2)cc1 | · | – | · | – | –
CC(C)=CCC/C(C)=C/CO/N=C1/C[C@@H](O)[C@@H](O)[C@@H]2[C@@H]3C(=O)N(Cc4ccccc4)C(=O)[C@H]3CC[C@@H]12 | ? | –[11.6 µM] | · | –[11.5 µM] | –[11.6 µM]
Cc1cc(Br)ccc1NC(=O)C1(S(=O)(=O)c2ccc(Cl)cc2)CC1 | · | – | · | – | ?
COc1ccc(-n2c(/C=C/c3cccc4ccccc34)nc3ccccc3c2=O)cc1Cl | · | ? | · | – | –
CC1=C(\C=C/C(C)=C/C=C\C(C)=C\C(=O)O)C(C)(C)CCC1 | – | ? | · | 32µM! | –
COc1ccc2c(c1OC)C(Cc1ccccc1)N1CCc3cc4c(cc3C1C2)OCO4 (stereo not given) | –[1.9 µM] | ? | · | 16µM | ?
CC1=C(C(=O)O)N2C(=O)C(NC(=O)C(N)C3=CCC=CC3)C2SC1 (stereo not given) | – | ? | · | ? | –
Cc1ccc(C(=O)/C=C/Nc2ccc([N+](=O)[O-])cc2Br)cc1 | – | – | – | ? | –
C[C@@H]1C(=O)O[C@H]2[C@@H](O)[C@@]34[C@H]5C[C@H](C(C)(C)C)[C@@]36[C@H](OC(=O)[C@@H]6O)O[C@@]4(C(=O)O5)[C@@]12O | – | · | · | · | ·
O=C1c2cccc3cc([N+](=O)[O-])cc(c23)C(=O)N1/N=C/c1ccc(O)cc1O | –[10 µM] | – | –[9.22 µM] | ? | 12.6µM[quencher]
Cc1ccc(C)c(Nc2ncnc3c2cnn3-c2ccc(F)cc2)c1 | · | – | · | – | –
Nc1ccc(-c2nc3ccc(N)cc3[nH]2)cc1 | – | – | – | ? | ?
SMILES | HTT ATP protect | Tau fibril FP | HttQ103 aggreg | Tau fibril ThT | Tau fluor cs
O=C(COc1ccc([N+](=O)[O-])cc1)N1CCC(c2nc3ccccc3s2)CC1 | · | – | · | – | –
COc1ccc(C(=O)NNC(=S)NC(=O)/C=C/c2cccs2)cc1 | –[10 µM] | – | –[9.22 µM] | – | –[2.34 µM]
COc1cc2c(cc1OC)C1(Nc3c-2c(C)nn3-c2ccccc2)C(=O)Nc2ccccc21 (stereo not given) | 3.5µM | ? | – | ? | ?
COc1ccc(CCNC(=O)CCSCc2ccccc2Cl)cc1OC | · | – | · | – | –
CC(N=Cc1cc([N+](=O)[O-])ccc1O)c1ccccc1 (stereo not given) | – | – | ? | – | –
O=C(O)c1ccc(CS(=O)c2cccc(C(F)(F)F)c2)o1 (stereo not given) | –[0.074 µM] | – | 13µM | – | –
CC(C)N(C)C | – | · | · | · | ·

Screening results deposited in PubChem BioAssay by National Center for Advancing Translational Sciences (NCATS).
